Screening data (PubChem)
Hits are enriched below; roughly 10% of the tested compounds scored in any of these assays.
FLuc inh-1 – Firefly luciferase inhibition profiling of diverse chemical library using quantitative high-throughput screening; 2.5% of 76,000 active; Potency, µM (top dose mostly 115 µM), most hits filed as inhibitors; purified P. pyralis luciferase, luminescence, biochemical; AID 1347043, 2019; Luciferin 4-monooxygenase (Photinus pyralis), P08659; note: % is set by controls: 0 for no effect and ±100 for the full control effect; nearly all actives have a fitted effect of over 65% in size
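Cell-free enzyme assay, 10nM P. pyralis luciferase, luciferin and ATP each at 10uM. Inhibition profiled over a 6-point titration, read as luminescence.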
hNpr1 antagonist – Natriuretic polypeptide receptor (hNpr1) antagonism - Primary qHTS; AID 1347048, 2019; 1.6% of 76,000 active; HEK293 hNpr1 GloSensor cGMP, ANP-stimulated luminescence; Atrial natriuretic peptide receptor 1 (Homo sapiens), P16066; Potency, µM (doses to about 46.3 µM), inactives show top-dose activity change, negative = inhibition, actives largely listed as inhibitors; calls by dose curve; note: % is set by controls: 0 for no effect and ±100 for the full control effect; nearly all actives have a fitted effect of over 60% in size
Target sequence (P16066 whole entry, looked up): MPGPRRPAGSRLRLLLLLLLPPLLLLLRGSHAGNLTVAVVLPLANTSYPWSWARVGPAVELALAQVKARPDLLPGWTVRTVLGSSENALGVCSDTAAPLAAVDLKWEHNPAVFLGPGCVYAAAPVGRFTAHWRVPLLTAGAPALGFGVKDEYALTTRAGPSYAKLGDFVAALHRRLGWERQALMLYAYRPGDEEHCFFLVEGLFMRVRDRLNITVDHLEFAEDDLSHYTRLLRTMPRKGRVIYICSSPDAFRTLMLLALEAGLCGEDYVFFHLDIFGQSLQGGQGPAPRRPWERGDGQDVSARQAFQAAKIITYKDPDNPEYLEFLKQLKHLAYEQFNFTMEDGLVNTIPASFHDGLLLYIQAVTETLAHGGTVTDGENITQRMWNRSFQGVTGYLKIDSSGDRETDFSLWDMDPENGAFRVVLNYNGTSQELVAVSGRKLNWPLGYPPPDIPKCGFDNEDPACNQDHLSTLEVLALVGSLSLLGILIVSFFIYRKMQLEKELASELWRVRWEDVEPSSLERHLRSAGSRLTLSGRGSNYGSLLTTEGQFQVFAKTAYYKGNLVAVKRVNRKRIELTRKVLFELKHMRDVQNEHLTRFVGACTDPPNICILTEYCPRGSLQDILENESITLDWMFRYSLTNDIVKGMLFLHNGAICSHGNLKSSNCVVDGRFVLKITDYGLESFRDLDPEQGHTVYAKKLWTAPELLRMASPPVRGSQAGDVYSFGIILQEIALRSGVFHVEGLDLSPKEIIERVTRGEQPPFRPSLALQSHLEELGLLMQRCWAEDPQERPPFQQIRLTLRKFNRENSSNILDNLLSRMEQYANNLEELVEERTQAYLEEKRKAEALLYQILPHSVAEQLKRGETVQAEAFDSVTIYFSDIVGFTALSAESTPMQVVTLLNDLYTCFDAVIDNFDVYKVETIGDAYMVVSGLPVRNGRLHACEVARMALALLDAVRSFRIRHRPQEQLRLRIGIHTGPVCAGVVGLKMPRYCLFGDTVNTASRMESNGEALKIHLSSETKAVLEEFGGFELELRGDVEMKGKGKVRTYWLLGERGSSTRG
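Compound pre-incubated 30 min at room temperature on GloSensor-loaded HEK293 cells stably carrying hNpr1 and the pGS-40F cGMP biosensor. Stimulation uses hNppA at 0.1 nM final; luminescence is taken at baseline and 20 min post-agonist.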
3T3 cytotox – Cytotoxic Profiling in NIH 3T3 Cell Line of Diverse Libraries Using Quantitative High-Throughput Screening; NIH 3T3 viability, CellTiter-Glo ATP luminescence, 48-72 h; Potency, µM (series often up to 96.7 µM), inactives show top-dose activity change, negative = cytotoxicity, hits mostly inhibitors; 4.3% of 94,000 active; note: % is set by controls: 0 for no effect and ±100 for the full control effect; nearly all actives have a fitted effect of over 55% in size
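NIH 3T3 cells at 400 cells/well received 23 nL of compound by pintool and were incubated 48 or 72 h at 37 °C. Viability was read as ATP-coupled CellTiter-Glo luminescence.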
GPT2 inhibitor – Primary qHTS assay for inhibitors of Glutamate pyruvate transaminase 2 (GPT2); Recombinant GPT2, coupled pyruvate oxidase/HRP Amplex Red fluorescence; Alanine aminotransferase 2 (Homo sapiens), Q8TD30; Potency, µM (doses to about 57.7 µM), for inactives: top-dose activity change, negative = inhibition, actives largely listed as inhibitors; 0.25% of 100,000 active; note: % is set by controls: 0 for no effect and ±100 for the full control effect; nearly all actives have a fitted effect of over 60% in size
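GPT2 10ng/uL, a-KG 250uM, L-Ala 2mM, HEPES pH7.5 + 0.0001% Tween; 30 min RT. Then Amplex mix (PO/HRP/ThPP), 30 min RT dark, fluorescence. AOA 50uM used as positive control.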
HEK293 tox – Cytotoxic Profiling in HEK 293 Cell Line of Diverse Libraries Using Quantitative High-Throughput Screening. HEK 293 viability, ATP luminescence (CellTiter-Glo), 48-72 h. 6.6% of 94,000 active. AID 1345083, 2018. Potency, µM (titrated, usually from 115 µM), for inactives: at the highest dose activity change, negative = cytotoxicity, actives largely listed as inhibitors; note: % is set by controls: 0 for no effect and ±100 for the full control effect; nearly all actives have a fitted effect of over 60% in size
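HEK 293 cells seeded at 250 cells/well were exposed to compound for 48 or 72 hr at 37 degree Celsius. Viability taken as ATP content by CellTiter-Glo luminescence.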
FLuc SDR -ATP – Firefly luciferase (FLuc-C-HiBiT) SDR gain of signal screen - without ATP; shares compounds with FLuc inh-1; Purified FLuc-C-HiBiT, Nano-Glo HiBiT luminescence, no ATP; Potency, µM (highest dose often 32.7 µM), for the others: at the top dose activation (signal gain), usual class: activators; 7.8% of 1,300 active; AID 1963318, 2024; note: nearly all actives have a fitted effect of over 55% in size
FLuc SDR ATP – Firefly luciferase (FLuc-C-HiBiT) SDR gain of signal screen - plus ATP; 8.7% of 1,300 active; purified FLuc-C-HiBiT + ATP, HiBiT complementation luminescence; shares compounds with FLuc inh-1; Potency, µM (series often up to 32.7 µM), for the others: top-dose activation (gain of signal), hits mostly activators;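 note: signal reports ligand binding via conformational change of the enzyme rather than luciferase catalysis; % of control where 0% means no effect; nearly all actives have a fitted effect of over 55% in size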
FLuc inh-2 – Firefly luciferase (FLuc-C-HiBiT) enzymatic inhibition screen - Functional assay; shares compounds with FLuc inh-1; purified FLuc-C-HiBiT enzyme, luciferin luminescence; Potency, µM (doses to about 32.7 µM), without a hit: at the highest dose activity change, negative = inhibition, most hits filed as inhibitors; 42% of 1,300 active; note: % is set by controls: 0 for no effect and ±100 for the full control effect; nearly all actives have a fitted effect of over 70% in size
An asterisk follows results filed as active; i = inactive; ? = inconclusive; . = no result shown; ! = a repeat was not active; [ ] = dose if it differs, or a comment. Unless noted, calls come from the whole dose curve; as a rule, active = well fitted curve in the direction sought with a large enough effect; inconclusive = small, poorly fitted or top-dose-only effect, or another doubt; inactive = no such curve, though single readings can be large; an effect the other way counts as inactive or inconclusive. Potency is the fitted concentration of half-maximal effect.

SMILES	FLuc inh-1	hNpr1 antagonist	3T3 cytotox	GPT2 inhibitor	HEK293 tox	FLuc SDR -ATP	FLuc SDR ATP	FLuc inh-2
O=C(NCc1ccco1)c1cccc2c1CCN2C(=O)Nc1ccc(F)cc1	2.24µM*	?	?	-11.2%	?	?	1.76µM*	1.11µM*
CC(C)N1CC2CCC(C1)N2Cc1cccc(-c2ccsc2)c1	.	.	?	i	?	.	.	.
Cc1ccc(-c2cc3c(=O)n(CCNC(=O)Cc4ccsc4)ccn3n2)c(C)c1	8.91µM*	0.0%	?	i	?	?	?	6.24µM*
Cc1ccc([S+](=O)([O-])N2CCC[C@@H]2C(=O)N2CCC(N3CCOC3=O)CC2)cc1	.	.	-0.2%	?	i	.	.	.
CCN(c1ncnc2c1cnn2-c1cccc(Cl)c1)C1CCCCC1	.	.	.	.	.	27.3%	?	5.56µM*
COc1ccc(-c2cc3c(=O)n(CCNC(=O)Cc4cccs4)ccn3n2)cc1	8.91µM*	-19.2%	?	i	?	?	?	?
Cc1ncoc1C(=O)N1CCC(N2C(=O)C3(CCCCC3)C2c2ccccc2)CC1 (centres undefined)	.	.	-27.4%	1.9%	?	.	.	.
CC(=O)Nc1cccc(-c2csc(CN3CCCC(C)(NC(C)=O)C3)c2)c1 (centres undefined)	i	-1.5%[70.6 µM]	-14.2%[138 µM]	i	?	.	.	.
O=C(NCCc1cccs1)c1cccc2c1CCN2C(=O)Nc1ccc(F)cc1	1.26µM*	?	?	i	?	19.8%	1.4µM*	0.785µM*
CC(NC(=O)C1CCN(C(=O)c2ncn3c2COC(c2ccccc2)C3)CC1)c1ccc(F)cc1 (centres undefined)	12.6µM*	-7.6%	0.4%	i	4.8%	13.3%	?	4.95µM*
Cc1cnc(NC(=O)c2ccc3c(c2)OCC(=O)N(C)C3)s1	.	.	.	.	.	?	?	14.3µM*
COc1ccc(-c2noc(Nc3ccc(C)c(C)c3)n2)cc1	8.91µM*	-18.7%	?	i	39.8µM*	20.2%	12.0%	?
COCCN1CCOc2nc(-c3cccc(N(C)C)c3)ncc2C1=O	.	.	.	.	.	28.1%[49.3 µM]	?	?
CN(Cc1ccccc1C(F)(F)F)C(=O)c1ccccc1Cl	i	-0.1%[70.6 µM]	-29.6%[138 µM]	i	?	.	.	.
O=C(NCCCN1CCc2ccccc2C1)C1CCCCC(=O)N1Cc1ccccc1 (centres undefined)	i	-1.0%	-10.7%	i	0.1%	.	.	.
CCNC(=O)N[C@@H]1C=C[C@@H](c2c(C)nn(-c3ccc(C(C)C)cc3)c2C)C1	0.501µM*	7.08µM*	28.2µM*	0.5%[88.5 µM]	20µM*	?	?	2.86µM*
COc1cccc(Nc2ccc3nnc(-c4cc(OC)ccn4)n3n2)c1	?	?	?	-21.2%[88.5 µM]	?	.	.	.
O=C1Nc2ccc(-c3ccccc3)cc2C(=O)N2CCN(C(=O)c3cccnc3)C[C@H]12	i	-0.2%[70.6 µM]	-26.7%[174 µM]	-42.9%[88.5 µM]	-23.5%[172 µM]	.	.	.
CCn1ncc(NC(=O)Cn2ncc3cc(-c4ccc(N(C)C)cc4)ccc32)n1	0.251µM*	?	?	-35.1%	?	?	?	0.785µM*
Cc1cccc(N(CC(=O)N[C@H]2CC[C@H]2NC2CCCC2)S(C)(=O)=O)c1	i	-4.4%	-26.5%	-5.5%	-1.5%	.	.	.
CN(Cc1cccc2ccccc12)C(=O)c1cc(CN2CCOCC2)on1	i	-1.8%	0.3%	-19.1%	4.1%	.	.	.
O=C(Nc1ccccc1F)c1ccc(-c2ccccc2)s1	.	.	.	.	.	20.9%	?	?
O=C(O)c1cccc2c1CCN2C(=O)c1ccccc1	2.51µM*	-28.2%	-7.5%	i	-25.8%	14.8%	?	3.94µM*
CC(NC(=O)c1cccc2c1CCN2C(=O)Nc1ccccc1)c1cccnc1 (centres undefined)	6.31µM*	-28.0%	-21.4%	i	?	17.5%	3.13µM*	1.76µM*
COc1ccc(OCc2cc(C(=O)N3C[C@H]4CC[C@H]3C4)n[nH]2)c(Cl)c1	8.91µM*	-17.8%	?	i	?	13.2%	12.8%	-5.1%
SMILES	FLuc inh-1	hNpr1 antagonist	3T3 cytotox	GPT2 inhibitor	HEK293 tox	FLuc SDR -ATP	FLuc SDR ATP	FLuc inh-2
CNCCNC(=O)C1CCN(c2nc(-c3ccccc3)nc3c2CCC3)CC1	i	1.5%	?	-8.9%[11.5 µM]	?	.	.	.
COc1ccc(C(=O)N[C@@H]2CCC[C@@H]2C(=O)N2CCN(c3cc(C)ccc3C)CC2)cc1	i	-4.9%	-17.1%	-3.9%	?	.	.	.
CCOc1ccccc1NC(=O)Nc1cccc(-c2ccc(N3CCOCC3)nn2)c1	2.82µM*	-25.3%	?	1.4%	25.1µM*	28.4%	?	3.94µM*
CN1CCCCCCN(Cc2cn(C)c3ccccc23)[C@H]2CCC[C@H]2C1=O	i	-10.6%	?	i	?	.	.	.
CCc1ccc2oc(-c3ccc(C)c(NC(=O)c4ccc(C#N)cc4F)c3)nc2c1	.	.	.	.	.	17.0%	13.2%	-14.8%
Cc1ccc(-n2c(C3CCN(C(=O)Cc4ccccc4C)CC3)n[nH]c2=O)cc1	i	-0.5%	?	3.5%	-5.2%	.	.	.
Cc1ccc(-c2cc3c(ccn3CC3CCN([S+](C)(=O)[O-])CC3)c(N3CCOCC3)n2)cn1	i	-10.2%	?	i	-27.9%	.	.	.
COc1ccc(-c2ccccc2C(=O)NCCc2ccccc2)nn1	.	.	-22.0%	.	-27.8%	.	.	.
Cc1ccccc1CN1CC[C@H](c2nc3ccccc3s2)C1	7.94µM*	-25.9%[70.6 µM]	?	-5.7%[88.5 µM]	70.8µM*	12.4%[49.3 µM]	10.0%[49.3 µM]	?
